# Bioassay records from PubChem.
# VDR inhibitor: Inhibitors of the vitamin D receptor (VDR): qHTS; 400,000 tested, 0.93% active; Potency, µM, inactives show max response, negative = inhibition, usual class: inhibitors; VDR-SRC2-3 peptide fluorescence polarization, 2 h; AID 504847, 2011; further: potency means the concentration at half of the fitted maximal effect; on the % scale 0 is the no-effect control and ±100 the full control effect
# Target sequence (P11473 whole entry, looked up): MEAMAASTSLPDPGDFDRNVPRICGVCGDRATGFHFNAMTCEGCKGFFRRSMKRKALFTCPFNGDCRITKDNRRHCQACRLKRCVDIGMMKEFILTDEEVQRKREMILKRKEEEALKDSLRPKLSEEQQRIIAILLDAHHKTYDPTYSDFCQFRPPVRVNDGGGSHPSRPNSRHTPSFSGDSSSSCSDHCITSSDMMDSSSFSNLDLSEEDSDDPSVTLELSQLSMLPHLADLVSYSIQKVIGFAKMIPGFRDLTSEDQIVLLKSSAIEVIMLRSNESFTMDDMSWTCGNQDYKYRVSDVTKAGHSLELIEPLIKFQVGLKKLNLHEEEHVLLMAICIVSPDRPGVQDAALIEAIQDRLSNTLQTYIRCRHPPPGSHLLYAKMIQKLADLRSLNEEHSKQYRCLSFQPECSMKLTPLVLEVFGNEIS
#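 Fluorescence polarization assay of small-molecule disruption of VDR binding to coregulator peptide SRC2-3. Compounds and controls pin-transferred, then read after 2 h incubation at ambient room temperature.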
# Pin1 inh: qHTS Assay to Find Inhibitors of Pin1 | Peptidyl-prolyl cis-trans isomerase NIMA-interacting 1 (Homo sapiens), Q13526 | Pin1 FP peptide displacement, HiFluor488, 10 min | Potency, µM (top dose mostly 115 µM), for the others: at the top dose activity, negative = inhibition, hits mostly inhibitors | 390,000 tested, 0.009% active | AID 504891, 2011; active means well fitted inhibition curve with a large enough effect in the polarisation, with a control signal flat, not every such curve was filed as active; inconclusive means small, poorly fitted or top-dose-only effect, or effect the other way, or a change in a side signal; inactive means no such curve, though single readings can be large or run the other way; the % refers to the polarisation; further: potency means the concentration at half of the fitted maximal effect; on the % scale 0 is the no-effect control and ±100 the full control effect
# Target sequence (Q13526 whole entry, looked up): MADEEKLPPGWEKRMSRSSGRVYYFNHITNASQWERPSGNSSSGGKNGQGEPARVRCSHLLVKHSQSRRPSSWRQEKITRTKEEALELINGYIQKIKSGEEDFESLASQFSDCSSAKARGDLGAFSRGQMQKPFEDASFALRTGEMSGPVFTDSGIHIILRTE
# Tb PFK block: qHTS Assay to Find Inhibitors of T. brucei phosphofructokinase; ATP-dependent 6-phosphofructokinase (Trypanosoma brucei brucei), O15648; Potency, µM (titrated, usually from 57.5 µM), for the others: at the highest dose activity, negative = inhibition, most hits filed as inhibitors; T. brucei PFK, ADP-Glo luminescence; 330,000 tested, 0.17% active;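 further: potency means the concentration at half of the fitted maximal effect; 0% = uninhibited 1x PFK enzyme wells and -100% = no-enzyme wells; nearly all actives have a fitted effect of over 60% in size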
#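 ADP-Glo luminescence quantified ADP after 45 min at room temperature, with 1.25 nM T. brucei PFK, 0.1 mM ATP and 0.5 mM fructose-6-phosphate in pH 8.0 TEA buffer. qHTS titrations up to 57 µM; curves classified by quality.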
# Tb PGK inh: qHTS Assay to Find Inhibitors of Phosphoglycerate Kinase | 380,000 tested, 0.043% active | Potency, µM (doses to about 57.5 µM), for inactives: at the top dose activity change, negative = inhibition, actives largely listed as inhibitors | AID 602233, 2012 | PGK/GAPDH coupled, Kinase-Glo luminescence, 60 min; further: potency means the concentration at half of the fitted maximal effect; on the % scale 0 is the no-effect control and ±100 the full control effect; nearly all actives have a fitted effect of over 60% in size
#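 Recombinant glycosomal PGK reaction used 1,3-bisphosphoglycerate generated in-well by GAPDH (100nM final) in 100mM TEA pH 7.6, 5mM MgCl2, 0.01% Tween-20. After 60 minutes at room temperature, ATP was read by Kinase-Glo Plus luminescence end-point.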
# GLS inhibitor: qHTS for Inhibitors of Glutaminase (GLS) | Glutaminase kidney isoform, mitochondrial (Homo sapiens), O94925 | GLS enzymatic activity, qHTS titration | Potency, µM (top dose mostly 45.5 µM), inactives show at the top dose activity change, negative = inhibition, actives largely listed as inhibitors | 410,000 tested, 0.21% active; further: potency means the concentration at half of the fitted maximal effect; on the % scale 0 is the no-effect control and ±100 the full control effect
#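 Two-point fluorescence kinetic (t0, 30 min RT) for hKGA; glutamate detected via glutamate oxidase–HRP–Amplex Red. Substrate: 1 mM L-glutamine solution; buffer 45 mM KH2PO4, pH 8.2.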
# USP1 UbRho: Inhibitors of USP1/UAF1: Hit Validation in Primary Assay | shares compounds with VDR inhibitor | Ub-Rhodamine cleavage, fluorescence kinetic read | AID 540327, 2011 | Potency, µM (titrated, usually from 114 µM), inactives show top-dose activity change, negative = inhibition, actives largely listed as inhibitors | 50 tested, 50% active
# VDR confirm: qHTS for Inhibitors of the vitamin D receptor (VDR): Hit Validation in Primary Screen; shares compounds with VDR inhibitor; VDR-coactivator inhibition assay, qHTS confirmation; Potency, µM, hits mostly inhibitors; 840 tested, 89% active; AID 602199, 2012; further: potency means the concentration at half of the fitted maximal effect
# VDR FP: qHTS for Inhibitors of the vitamin D receptor (VDR): Hit Validation using a Fluorescein Assay; shares compounds with VDR inhibitor; VDR-coactivator binding, fluorescein fluorescence polarization; Potency, µM (highest dose often 57.1 µM), inactives show top-dose activity change, negative = inhibition, most hits filed as inhibitors; 840 tested, 48% active; AID 602200, 2012; further: potency means the concentration at half of the fitted maximal effect
# VDR bla: qHTS for Inhibitors of the vitamin D receptor (VDR): Hit Validation using a Beta-Lactamase Assay; shares compounds with VDR inhibitor; AID 602202, 2012; 840 tested, 23% active; Potency, µM (top dose mostly 46.1 µM), without a hit: at the highest dose activity change, negative = inhibition, most hits filed as inhibitors; VDR beta-lactamase reporter cells, FRET ratio; cells co-treated with VDR agonist LG190178; further: potency means the concentration at half of the fitted maximal effect; on the % scale 0 is the no-effect control and ±100 the full control effect
# VDR viability: qHTS for Inhibitors of the vitamin D receptor (VDR): Hit Validation using a Cytotoxicity Assay; shares compounds with VDR inhibitor; Potency, µM (titrated, usually from 48.3 µM), inactives show at the highest dose activity change, negative = cytotoxicity, hits mostly cytotoxic; cytotoxicity counter-screen, cell viability, qHTS; 840 tested, 18% active;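 further: potency means the concentration at half of the fitted maximal effect; plate controls were DMSO for no effect and high-concentration cycloheximide for full effect; nearly all actives have a fitted effect of over 75% in size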
# Active calls of the source: *; i = inactive; u = inconclusive; x = not tested or not shown. An excerpt weighted towards active compounds, which were near 1.1% of everything screened. Unless noted, the call rests on the fitted dose curve; in most records, active means well fitted curve in the direction sought with a large enough effect; inconclusive means small, poorly fitted or top-dose-only effect, or another doubt; inactive means no such curve, though single readings can be large; an effect the other way counts as inactive or inconclusive.
SMILES,VDR inhibitor,Pin1 inh,Tb PFK block,Tb PGK inh,GLS inhibitor,VDR confirm,VDR FP,VDR bla,VDR viability,others
c1ccc2c(c1)[IH]c1ccccc1-2,12.9%,-5.5%,x,-8.2%,-14.7%,x,x,x,x,
CN1CC[C@]2(C)c3cc(O)ccc3N(C)[C@@H]12,u,x,x,x,x,x,x,x,x,USP1 UbRho=u
O=C1NC(=O)C(=Cc2ccccc2OCCOc2ccc([N+](=O)[O-])cc2)C(=O)N1,44.7µM*,0.7%,-7.7%,-9.3%,0.2%,26.7*,10µM*,20.1%,u,
NC(Cc1cc(O)c(O)cc1O)C(=O)O (stereo not given),44.7µM*,x,0.849µM*,x,x,x,x,x,x,USP1 UbRho=11.8µM*
O=C(O)/C=C/C(=O)c1ccc2c(c1)CCc1ccccc1-2,3.55µM*,11.3%,-6.3%,-3.6%,u,3.77*,u,u,u,
O=S(=O)(/C(=C/c1ccc(C(F)(F)F)cc1)c1nc2ccccc2[nH]1)c1ccccc1,15.8µM*,-4.9%,-9.6%,-3.4%,-3.3%,3.77*,u,2.31µM*,8.2µM*,
NC(N)=Nc1ccc2[nH]c3c(c2c1)C[C@@]1(O)[C@H]2Cc4ccc(O)c5c4[C@@]1(CCN2CC1CC1)[C@H]3O5,35.5µM*,u,u,-2.7%,45.9%,x,x,x,x,USP1 UbRho=u
COc1ccc2[nH]cc(C3=CCNCC3)c2c1,-1.1%,x,x,x,x,x,x,x,x,USP1 UbRho=52.7µM*
O=c1nc(/C=C/c2ccc(Cl)cc2Cl)cc(C(F)(F)F)[nH]1,10µM*,-6.2%,3.1%,-6.7%,-4.8%,7.52*,3.16µM*,u,37.0%,
CN1C(=O)C(=Cc2ccccc2OCc2ccccc2Cl)C(=O)N(C)C1=O,u,1.6%,10.3%,i,u,x,x,x,x,
CC1[C@H]2Cc3ccc(O)cc3[C@]1(C)CCN2CCc1ccccc1 (stereo not given in full),-15.3%,-1.1%,0.0%,i,35.2%,x,x,x,x,
COc1ccc(N2CC(C(=O)NCc3ccco3)CC2=O)cc1 (stereo not given),16.5%,u,-0.3%,i,-12.7%,x,x,x,x,
CC1=CC2/C=C(\C)CCC(O)C(O)/C=C/C(=O)C23C(=O)NC(CC(C)C)C3C1C (stereo not given),22.4µM*,-4.0%,-9.6%,-9.0%,-2.1%,16.8*,u,7.31µM*,14.6µM*,
Oc1ccc2c3c1O[C@H]1c4[nH]c5c(c4C[C@@]4(O)[C@@H](C2)N(CC2CC2)CC[C@]314)C[C@]1(O)[C@H]2Cc3ccc(O)c4c3[C@@]1(CCN2CC1CC1)[C@@H]5O4,6.9%,x,x,x,x,x,x,x,x,
CCOC(=O)Cc1[nH]nc2c1C(c1ccoc1)C(C#N)=C(N)O2 (stereo not given),8.7%,-12.8%,-8.5%,4.8%,54.3%,x,x,x,x,
NC(=O)c1ccsc1NC(=O)COC(=O)Cc1ccccc1,5.7%,2.3%,u,6.4%,5.2%,x,x,x,x,
N#CC(C#N)=NNc1ccc(-n2ccc(C(F)(F)F)n2)cc1,20µM*,-2.7%,-3.5%,-0.4%,12.2%,2.99*,u,u,u,
O=C1NC(=S)NC(=O)C1=Cc1cccn1-c1ccc(O)cc1,25.1µM*,x,u,u,12.6%,8.44*,u,u,u,
CO[C@@H](C)[C@](O)(C(=O)OCC1=CCN2CC[C@@H](O)[C@H]12)C(C)C,3.2%,x,x,x,x,x,x,x,x,
COC(=O)CCC(=O)Nc1sc(Cc2ccccc2)c(C)c1C(N)=O,20µM*,-4.9%,-11.3%,-0.4%,0.8%,u,u,-1.6%,18.9%,
CN1CCN(C(=O)Cc2nc3ccccc3[nH]2)CC1,5.7%,-1.0%,2.8%,12.3%,9.9%,x,x,x,x,
C[C@]12CCC3C(CC[C@H]4C[C@@H](O)CC[C@]34C)[C@@H]1CCC2=O (stereo not given in full),-14.8%,x,x,x,x,x,x,x,x,
CN1C(=O)C(=Cc2ccccc2OS(=O)(=O)c2ccccc2)C(=O)N(C)C1=O,25.1µM*,-6.4%,9.6%,7.4%,34.9%,26.7*,11.2µM*,20.4%,-13.1%,
CO[C@H]1C=C2CCN(C)[C@@H]2[C@@H]2c3cc4c(cc3C(=O)O[C@H]21)OCO4,4.3%,x,x,x,x,x,x,x,x,
N[C@@H](Cc1cc(I)c(O)c(I)c1)C(=O)O,u,0.3%,-3.7%,-5.9%,52.8%,x,x,x,x,
